# Data taken from PubChem BioAssay AID1159580 (chemical genetic matrix, 2015).
# The campaign covered roughly 5,500 compounds. About 2,000 (36%) were called active. About 18% were inconclusive and are not listed. This is one part of the list. Unmarked numbers belong to inactive results. No stated cut-off is given here; in the data, active means normalized growth mostly below about 0.91 (no sharp cut-off); inconclusive means no clear call, values can overlap the other calls; inactive means mostly above about 0.92.
# Experiment: chemical genetic growth profiling, strain panel (AID 1159580);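 further: tested at 20 µM; growth read once vehicle control cultures reached saturation at 30 °C; 1 = growth at the plate median or of vehicle wells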
# Conditions: growth OD
structure (smiles),measurement,setting,value
CCCCCCCCCCCC1=C(O)C(=O)C=C(O)C1=O,normalized growth,"S. cerevisiae deletion strains, locus YJL168C, strain set2, stronger effect = lower value",0.975
same,normalized growth,"S. cerevisiae deletion strains, locus YJL187C, strain SWE1 (second series), stronger effect = lower value",0.981
same,normalized growth,"S. cerevisiae deletion strains, locus YJR043C, strain POL32, stronger effect = lower value",0.584 (active)
same,normalized growth,"S. cerevisiae deletion strains, locus YKL068W, stronger effect = lower value",0.936 (active)
same,normalized growth,"S. cerevisiae deletion strains, locus YKL085W, strain MDH1 (second series), stronger effect = lower value",0.513 (active)
same,normalized growth,"S. cerevisiae deletion strains, locus YKL085W, strain MDH1, stronger effect = lower value",0.513 (active)
same,normalized growth,"S. cerevisiae deletion strains, locus YKL160W, strain elf1, stronger effect = lower value",0.805 (active)
same,normalized growth,"S. cerevisiae deletion strains, locus YKR001C, strain vps1, stronger effect = lower value",0.776 (active)
same,normalized growth,"S. cerevisiae deletion strains, locus YKR026C, strain gcn3, stronger effect = lower value",0.82 (active)
same,normalized growth,"S. cerevisiae deletion strains, locus YKR091W, strain srl3, stronger effect = lower value",0.911 (active)
same,normalized growth,"S. cerevisiae deletion strains, locus YLL001W, strain dnm1, stronger effect = lower value",0.502 (active)
same,normalized growth,"S. cerevisiae deletion strains, locus YLL026W, stronger effect = lower value",0.972
same,normalized growth,"S. cerevisiae deletion strains, locus YLL041C, strain sdh2, stronger effect = lower value",0.933
same,normalized growth,"S. cerevisiae deletion strains, locus YLR027C, strain aat2, stronger effect = lower value",0.839 (active)
same,normalized growth,"S. cerevisiae deletion strains, locus YLR039C, strain RIC1, stronger effect = lower value",0.296 (active)
same,normalized growth,"S. cerevisiae deletion strains, locus YLR058C, strain SHM2, stronger effect = lower value",1
same,normalized growth,"S. cerevisiae deletion strains, locus YLR102C, strain apc9, stronger effect = lower value",0.974
same,normalized growth,"S. cerevisiae deletion strains, locus YLR221C, strain rsa3, stronger effect = lower value",0.801 (active)
same,normalized growth,"S. cerevisiae deletion strains, locus YLR258W, strain gsy2, stronger effect = lower value",0.911 (active)
same,normalized growth,"S. cerevisiae deletion strains, locus YLR262C, strain YPT6 (second series), stronger effect = lower value",0.477 (active)
same,normalized growth,"S. cerevisiae deletion strains, locus YLR262C, strain YPT6, stronger effect = lower value",0.414 (active)
same,normalized growth,"S. cerevisiae deletion strains, locus YLR268W, strain sec22, stronger effect = lower value",0.756 (active)
same,normalized growth,"S. cerevisiae deletion strains, locus YLR320W, strain mms22, stronger effect = lower value",0.83 (active)
same,normalized growth,"S. cerevisiae deletion strains, locus YLR330W, strain CHS5, stronger effect = lower value",0.842 (active)
same,normalized growth,"S. cerevisiae deletion strains, locus YLR342W, strain FKS1 (second series), stronger effect = lower value",0.886
same,normalized growth,"S. cerevisiae deletion strains, locus YLR342W, strain FKS1, stronger effect = lower value",0.72 (active)
same,normalized growth,"S. cerevisiae deletion strains, locus YLR357W, strain rsc2, stronger effect = lower value",0.441 (active)
same,normalized growth,"S. cerevisiae deletion strains, locus YLR370C, strain arc18, stronger effect = lower value",0.242 (active)
same,normalized growth,"S. cerevisiae deletion strains, locus YLR371W, strain rom2, stronger effect = lower value",0.945
same,normalized growth,"S. cerevisiae deletion strains, locus YLR384C, strain iki3, stronger effect = lower value",0.989
same,normalized growth,"S. cerevisiae deletion strains, locus YLR418C, strain cdc73, stronger effect = lower value",0.819 (active)
same,normalized growth,"S. cerevisiae deletion strains, locus YML016C, strain PPZ1, stronger effect = lower value",0.991
same,normalized growth,"S. cerevisiae deletion strains, locus YML032C, strain rad52, stronger effect = lower value",0.882 (active)
same,normalized growth,"S. cerevisiae deletion strains, locus YML120C, strain ndi1, stronger effect = lower value",0.952
same,normalized growth,"S. cerevisiae deletion strains, locus YML124C, strain tub3, stronger effect = lower value",0.975
same,normalized growth,"S. cerevisiae deletion strains, locus YMR058W, strain fet3, stronger effect = lower value",0.0857 (active)
same,normalized growth,"S. cerevisiae deletion strains, locus YMR078C, strain ctf18, stronger effect = lower value",0.96
same,normalized growth,"S. cerevisiae deletion strains, locus YMR125W, strain sto1, stronger effect = lower value",0.832 (active)
same,normalized growth,"S. cerevisiae deletion strains, locus YMR129W, stronger effect = lower value",0.883 (active)
same,normalized growth,"S. cerevisiae deletion strains, locus YMR205C, strain PFK2, stronger effect = lower value",0.901
same,normalized growth,"S. cerevisiae deletion strains, locus YMR223W, strain ubp8, stronger effect = lower value",0.87 (active)
same,normalized growth,"S. cerevisiae deletion strains, locus YMR231W, strain pep5, stronger effect = lower value",0.69 (active)
same,normalized growth,"S. cerevisiae deletion strains, locus YMR263W, strain SAP30, stronger effect = lower value",0.766 (active)
same,normalized growth,"S. cerevisiae deletion strains, locus YMR307W, strain GAS1, stronger effect = lower value",0.378 (active)
same,normalized growth,"S. cerevisiae deletion strains, locus YNL067W, strain RPL9B, stronger effect = lower value",0.823 (active)
same,normalized growth,"S. cerevisiae deletion strains, locus YNL071W, strain lat1, stronger effect = lower value",0.912 (active)
same,normalized growth,"S. cerevisiae deletion strains, locus YNL128W, strain TEP1, stronger effect = lower value",0.683 (active)
same,normalized growth,"S. cerevisiae deletion strains, locus YNL209W, strain ssb2, stronger effect = lower value",0.61 (active)
same,normalized growth,"S. cerevisiae deletion strains, locus YNL233W, strain BNI4, stronger effect = lower value",0.857 (active)
same,normalized growth,"S. cerevisiae deletion strains, locus YNL248C, strain rpa49, stronger effect = lower value",0.757 (active)
same,normalized growth,"S. cerevisiae deletion strains, locus YNL250W, strain rad50, stronger effect = lower value",0.738 (active)
same,normalized growth,"S. cerevisiae deletion strains, locus YNL271C, strain bni1, stronger effect = lower value",0.636 (active)
same,normalized growth,"S. cerevisiae deletion strains, locus YNL298W, strain CLA4, stronger effect = lower value",0.66 (active)
same,normalized growth,"S. cerevisiae deletion strains, locus YNL307C, strain MCK1, stronger effect = lower value",0.857 (active)
same,normalized growth,"S. cerevisiae deletion strains, locus YNL322C, strain KRE1 (second series), stronger effect = lower value",0.922
same,normalized growth,"S. cerevisiae deletion strains, locus YNR049C, strain mso1, stronger effect = lower value",0.638 (active)
same,normalized growth,"S. cerevisiae deletion strains, locus YNR052C, strain pop2, stronger effect = lower value",0.866 (active)
same,normalized growth,"S. cerevisiae deletion strains, locus YOL012C, strain htz1",0.529
same,normalized growth,"S. cerevisiae deletion strains, locus YOL147C, strain pex11, stronger effect = lower value",0.871 (active)
same,normalized growth,"S. cerevisiae deletion strains, locus YOR001W, strain rrp6, stronger effect = lower value",0.86 (active)
same,normalized growth,"S. cerevisiae deletion strains, locus YOR061W, strain CKA2, stronger effect = lower value",0.986
same,normalized growth,"S. cerevisiae deletion strains, locus YOR069W, strain VPS5, stronger effect = lower value",0.983
same,normalized growth,"S. cerevisiae deletion strains, locus YOR070C, strain gyp1, stronger effect = lower value",0.97
same,normalized growth,"S. cerevisiae deletion strains, locus YOR080W, strain dia2, stronger effect = lower value",0.946
same,normalized growth,"S. cerevisiae deletion strains, locus YOR083W, strain WHI5, stronger effect = lower value",0.807 (active)
same,normalized growth,"S. cerevisiae deletion strains, locus YOR106W, strain vam3, stronger effect = lower value",0.637 (active)
same,normalized growth,"S. cerevisiae deletion strains, locus YOR136W, strain idh2, stronger effect = lower value",0.919 (active)
same,normalized growth,"S. cerevisiae deletion strains, locus YOR144C, strain elg1, stronger effect = lower value",0.877 (active)
same,normalized growth,"S. cerevisiae deletion strains, locus YOR184W, strain ser1, stronger effect = lower value",0.875
same,normalized growth,"S. cerevisiae deletion strains, locus YOR265W, strain rbl2, stronger effect = lower value",0.867 (active)
same,normalized growth,"S. cerevisiae deletion strains, locus YOR270C, strain vph1, stronger effect = lower value",0.298 (active)
same,normalized growth,"S. cerevisiae deletion strains, locus YOR290C, strain snf2, stronger effect = lower value",0.471 (active)
same,normalized growth,"S. cerevisiae deletion strains, locus YOR316C, strain cot1, stronger effect = lower value",0.999
same,normalized growth,"S. cerevisiae deletion strains, locus YPL051W, strain arl3, stronger effect = lower value",0.768 (active)
same,normalized growth,"S. cerevisiae deletion strains, locus YPL055C, strain LGE1, stronger effect = lower value",0.483 (active)
same,normalized growth,"S. cerevisiae deletion strains, locus YPL078C, strain atp4, stronger effect = lower value",0.647 (active)
same,normalized growth,"S. cerevisiae deletion strains, locus YPL106C, strain sse1, stronger effect = lower value",0.794 (active)
same,normalized growth,"S. cerevisiae deletion strains, locus YPL240C, strain hsp82, stronger effect = lower value",0.907 (active)
same,normalized growth,"S. cerevisiae deletion strains, locus YPL241C, strain CIN2, stronger effect = lower value",0.851 (active)
same,normalized growth,"S. cerevisiae deletion strains, locus YPR119W, strain clb2, stronger effect = lower value",0.986
same,normalized growth,"S. cerevisiae deletion strains, locus YPR141C, strain kar3, stronger effect = lower value",0.735 (active)
same,normalized growth,"S. cerevisiae deletion strains, locus YPR163C, strain tif3, stronger effect = lower value",0.977
same,normalized growth,"S. cerevisiae deletion strains, locus YPR167C, strain met16, stronger effect = lower value",0.846 (active)
same,normalized growth,"S. cerevisiae deletion strains, strain wtn01, stronger effect = lower value",0.871 (active)
same,normalized growth,"S. cerevisiae strains, strain wild type, stronger effect = lower value",0.693 (active)
